# Test results reported in the supplement of paper PMC4022240.
# ± gives the standard deviation.
# How the values were obtained:
# Experiment in all cases: peptide microarray binding signal (635 nm), min-max normalized on array (fraction of array maximum); higher = stronger binding
# Conditions in all cases: peptide region: H3 30-42
# [1] = biological target: T1, HaloTag-ATRX ADD domain (163-292)
# T1 chain: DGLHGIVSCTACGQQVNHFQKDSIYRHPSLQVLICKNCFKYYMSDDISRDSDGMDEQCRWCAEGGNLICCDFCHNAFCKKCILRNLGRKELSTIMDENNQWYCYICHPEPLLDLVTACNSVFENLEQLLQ
# In short: (§1)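 Within each library, mean intensities of triplicate spots were min-max scaled to give the binding signal. The spots were histone 13-mer peptide–cellulose conjugates on nitrocellulose with a Cy3 tracer, blocked overnight at 4°C. They were then probed for 1 h at 4°C using biotin-labelled HaloTag reader fusions (10 nM to 1 μM) with streptavidin-Alexa Fluor 647 or rabbit histone antibodies (1:10,000 to 1:2,000) with anti-rabbit Alexa 647, and scanned at 635 nm for signal and 532 nm for misprints on an Axon GenePix 4000B.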
# [2] = biological target: HaloTag-ING2 PHD (mouse Ing2 200-280)
# In short: as §1
# [3] = biological target: anti-H3K4me3 antibody ab8580
# In short: as §1
# [4] = biological target: anti-H3K9me3 antibody ab8898
# In short: as §1
# [5] = peptide modifications: H3K36me2 H3K37me1, binder concentration: 1:2,000 dilution
# [6] = peptide modifications: H3K36me2 H3K37me1, binder concentration: 1:10,000 dilution
# [7] = peptide modifications: H3K36me2 H3K37me2, binder concentration: 1:2,000 dilution
# [8] = peptide modifications: H3K36me2 H3K37me2, binder concentration: 1:10,000 dilution
# [9] = peptide modifications: H3K36me3 H3K37ac, binder concentration: 1:2,000 dilution
# [10] = peptide modifications: H3K36me3 H3K37ac, binder concentration: 1:10,000 dilution
# [11] = peptide modifications: H3K37me2, binder concentration: 1:2,000 dilution
# [12] = peptide modifications: H3K37me2, binder concentration: 1:10,000 dilution
# [13] = peptide modifications: H3T32ph, binder concentration: 1:2,000 dilution
# [14] = peptide modifications: H3T32ph, binder concentration: 1:10,000 dilution
# [15] = peptide modifications: H3T32ph H3K36me1, binder concentration: 1:2,000 dilution
# [16] = peptide modifications: H3T32ph H3K36me1, binder concentration: 1:10,000 dilution
# [17] = peptide modifications: H3K37ac, binder concentration: 1:2,000 dilution
# [18] = peptide modifications: H3K37ac, binder concentration: 1:10,000 dilution
# [19] = peptide modifications: H3K36me2 H3K37me3, binder concentration: 1:2,000 dilution
# [20] = peptide modifications: H3K36me2 H3K37me3, binder concentration: 1:10,000 dilution
# [21] = peptide modifications: H3K36me1 H3K37me1, binder concentration: 1:2,000 dilution
# [22] = peptide modifications: H3K36me1 H3K37me1, binder concentration: 1:10,000 dilution
# [23] = peptide modifications: H3K36me2 H3K37ac, binder concentration: 1:2,000 dilution
# [24] = peptide modifications: H3K36me2 H3K37ac, binder concentration: 1:10,000 dilution
binder,measurement,setting,value
PATGGVKKPHRYR [H3 30-42 P A T G G V Kme2 Kme P H R Y R],peptide microarray binding signal,"[1]; peptide modifications: H3K36me2 H3K37me1, binder concentration: 50 nM",0.00476 ± 8.1e-05
same,peptide microarray binding signal,"[1]; peptide modifications: H3K36me2 H3K37me1, binder concentration: 500 nM",0.0141 ± 0.0045
same,peptide microarray binding signal,"[2]; peptide modifications: H3K36me2 H3K37me1, binder concentration: 10 nM",0.00913 ± 0.0015
same,peptide microarray binding signal,"[2]; peptide modifications: H3K36me2 H3K37me1, binder concentration: 100 nM",0.00376 ± 0.0011
same,peptide microarray binding signal,[3]; [5],0.000774 ± 0.00022
same,peptide microarray binding signal,[3]; [6],0.00622 ± 0.002
same,peptide microarray binding signal,[4]; [5],0.00214 ± 0.00062
same,peptide microarray binding signal,[4]; [6],0.00208 ± 0.00019
PATGGVKKPHRYR [H3 30-42 P A T G G V Kme2 Kme2 P H R Y R],peptide microarray binding signal,"[1]; peptide modifications: H3K36me2 H3K37me2, binder concentration: 50 nM",0.00185 ± 1.5e-05
same,peptide microarray binding signal,"[1]; peptide modifications: H3K36me2 H3K37me2, binder concentration: 500 nM",0.00476 ± 0.00025
same,peptide microarray binding signal,"[2]; peptide modifications: H3K36me2 H3K37me2, binder concentration: 10 nM",0.00501 ± 0.00021
same,peptide microarray binding signal,"[2]; peptide modifications: H3K36me2 H3K37me2, binder concentration: 100 nM",0.00227 ± 0.00036
same,peptide microarray binding signal,[3]; [7],0.000396 ± 7e-06
same,peptide microarray binding signal,[3]; [8],0.000799 ± 5.8e-05
same,peptide microarray binding signal,[4]; [7],0.00267 ± 8.5e-05
same,peptide microarray binding signal,[4]; [8],0.00104 ± 2.8e-05
PATGGVKKPHRYR [H3 30-42 P A T G G V Kme3 Kac P H R Y R],peptide microarray binding signal,"[1]; peptide modifications: H3K36me3 H3K37ac, binder concentration: 50 nM",0.00197 ± 6.4e-05
same,peptide microarray binding signal,"[1]; peptide modifications: H3K36me3 H3K37ac, binder concentration: 500 nM",0.00643 ± 0.0006
same,peptide microarray binding signal,"[2]; peptide modifications: H3K36me3 H3K37ac, binder concentration: 10 nM",0.00603 ± 7.6e-05
same,peptide microarray binding signal,"[2]; peptide modifications: H3K36me3 H3K37ac, binder concentration: 100 nM",0.00128 ± 0.00011
same,peptide microarray binding signal,[3]; [9],0.000566 ± 6.2e-05
same,peptide microarray binding signal,[3]; [10],0.00856 ± 0.0042
same,peptide microarray binding signal,[4]; [9],0.0143 ± 0.0012
same,peptide microarray binding signal,[4]; [10],0.00617 ± 0.0014
PATGGVKKPHRYR [H3 30-42 P A T G G V K Kme2 P H R Y R],peptide microarray binding signal,"[1]; peptide modifications: H3K37me2, binder concentration: 50 nM",0.0036 ± 0.00019
same,peptide microarray binding signal,"[1]; peptide modifications: H3K37me2, binder concentration: 500 nM",0.00771 ± 0.00019
same,peptide microarray binding signal,"[2]; peptide modifications: H3K37me2, binder concentration: 10 nM",0.0121 ± 0.00097
same,peptide microarray binding signal,"[2]; peptide modifications: H3K37me2, binder concentration: 100 nM",0.0202 ± 0.002
same,peptide microarray binding signal,[3]; [11],0.00302 ± 0.00039
same,peptide microarray binding signal,[3]; [12],0.00297 ± 0.00012
same,peptide microarray binding signal,[4]; [11],0.00163 ± 0.00014
same,peptide microarray binding signal,[4]; [12],0.001441 ± 1.4e-05
PATGGVKKPHRYR [H3 30-42 P A Tph G G V K K P H R Y R],peptide microarray binding signal,"[1]; peptide modifications: H3T32ph, binder concentration: 50 nM",0.004984 ± 4.8e-05
same,peptide microarray binding signal,"[1]; peptide modifications: H3T32ph, binder concentration: 500 nM",0.0106 ± 0.00088
same,peptide microarray binding signal,"[2]; peptide modifications: H3T32ph, binder concentration: 10 nM",0.00812 ± 0.00079
same,peptide microarray binding signal,"[2]; peptide modifications: H3T32ph, binder concentration: 100 nM",0.0157 ± 0.0015
same,peptide microarray binding signal,[3]; [13],0.00115 ± 3.8e-05
same,peptide microarray binding signal,[3]; [14],0.001484 ± 1.4e-05
same,peptide microarray binding signal,[4]; [13],0.000574 ± 2.6e-05
same,peptide microarray binding signal,[4]; [14],0.0011 ± 1.1e-05
PATGGVKKPHRYR [H3 30-42 P A Tph G G V Kme K P H R Y R],peptide microarray binding signal,"[1]; peptide modifications: H3T32ph H3K36me1, binder concentration: 50 nM",0.00552 ± 0.00021
same,peptide microarray binding signal,"[1]; peptide modifications: H3T32ph H3K36me1, binder concentration: 500 nM",0.00914 ± 0.00072
same,peptide microarray binding signal,"[2]; peptide modifications: H3T32ph H3K36me1, binder concentration: 10 nM",0.00871 ± 0.00013
same,peptide microarray binding signal,"[2]; peptide modifications: H3T32ph H3K36me1, binder concentration: 100 nM",0.0167 ± 0.0011
same,peptide microarray binding signal,[3]; [15],0.00193 ± 0.00024
same,peptide microarray binding signal,[3]; [16],0.00257 ± 0.00014
same,peptide microarray binding signal,[4]; [15],0.00118 ± 0.00016
same,peptide microarray binding signal,[4]; [16],0.00144 ± 0.00011
PATGGVKKPHRYR [H3 30-42 P A T G G V K Kac P H R Y R],peptide microarray binding signal,"[1]; peptide modifications: H3K37ac, binder concentration: 50 nM",0.00991 ± 0.00064
same,peptide microarray binding signal,"[1]; peptide modifications: H3K37ac, binder concentration: 500 nM",0.0214 ± 0.0021
same,peptide microarray binding signal,"[2]; peptide modifications: H3K37ac, binder concentration: 10 nM",0.0263 ± 0.00079
same,peptide microarray binding signal,"[2]; peptide modifications: H3K37ac, binder concentration: 100 nM",0.0376 ± 0.0021
same,peptide microarray binding signal,[3]; [17],0.0146 ± 0.0013
same,peptide microarray binding signal,[3]; [18],0.014 ± 0.00079
same,peptide microarray binding signal,[4]; [17],0.0131 ± 0.00032
same,peptide microarray binding signal,[4]; [18],0.00663 ± 0.00069
PATGGVKKPHRYR [H3 30-42 P A T G G V Kme2 Kme3 P H R Y R],peptide microarray binding signal,"[1]; peptide modifications: H3K36me2 H3K37me3, binder concentration: 50 nM",0.00266 ± 7.1e-05
same,peptide microarray binding signal,"[1]; peptide modifications: H3K36me2 H3K37me3, binder concentration: 500 nM",0.00343 ± 0.00019
same,peptide microarray binding signal,"[2]; peptide modifications: H3K36me2 H3K37me3, binder concentration: 10 nM",0.00298 ± 6.6e-05
same,peptide microarray binding signal,"[2]; peptide modifications: H3K36me2 H3K37me3, binder concentration: 100 nM",0.00454 ± 0.00042
same,peptide microarray binding signal,[3]; [19],0.0016 ± 0.00015
same,peptide microarray binding signal,[3]; [20],0.00126 ± 3.7e-05
same,peptide microarray binding signal,[4]; [19],0.00429 ± 0.0012
same,peptide microarray binding signal,[4]; [20],0.00133 ± 4e-05
PATGGVKKPHRYR [H3 30-42 P A T G G V Kme Kme P H R Y R],peptide microarray binding signal,"[1]; peptide modifications: H3K36me1 H3K37me1, binder concentration: 50 nM",0.00245 ± 4.3e-05
same,peptide microarray binding signal,"[1]; peptide modifications: H3K36me1 H3K37me1, binder concentration: 500 nM",0.0039 ± 0.00015
same,peptide microarray binding signal,"[2]; peptide modifications: H3K36me1 H3K37me1, binder concentration: 10 nM",0.00424 ± 0.00021
same,peptide microarray binding signal,"[2]; peptide modifications: H3K36me1 H3K37me1, binder concentration: 100 nM",0.000496 ± 9.7e-06
same,peptide microarray binding signal,[3]; [21],0.000189 ± 2e-06
same,peptide microarray binding signal,[3]; [22],0.00559 ± 0.0011
same,peptide microarray binding signal,[4]; [21],0.00157 ± 0.00052
same,peptide microarray binding signal,[4]; [22],0.00254 ± 0.00014
PATGGVKKPHRYR [H3 30-42 P A T G G V Kme2 Kac P H R Y R],peptide microarray binding signal,"[1]; peptide modifications: H3K36me2 H3K37ac, binder concentration: 50 nM",0.00094 ± 1.9e-05
same,peptide microarray binding signal,"[1]; peptide modifications: H3K36me2 H3K37ac, binder concentration: 500 nM",0.000857 ± 1.5e-05
same,peptide microarray binding signal,"[2]; peptide modifications: H3K36me2 H3K37ac, binder concentration: 10 nM",0.0544 ± 0.07
same,peptide microarray binding signal,"[2]; peptide modifications: H3K36me2 H3K37ac, binder concentration: 100 nM",0.00354 ± 0.00098
same,peptide microarray binding signal,[3]; [23],0.000529 ± 1.4e-05
same,peptide microarray binding signal,[3]; [24],0.000685 ± 4.7e-05
same,peptide microarray binding signal,[4]; [23],0.000438 ± 1.5e-05
same,peptide microarray binding signal,[4]; [24],0.000461 ± 8.7e-06
